Experiment [1] in a line: NCI Yeast Anticancer Drug Screen. Data for the rad50 strain (AID 155).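 Further: 0% = growth of vehicle-only cultures of the same strain.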 The conditions noted are these: S. cerevisiae rad50 strain growth inhibition; at 50.0 µM; active compounds read high. In a few lines:
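Growth of the mutant yeast was measured after compound exposure and referenced to vehicle-treated cultures.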

A short description of experiment [2]: NCI Yeast Anticancer Drug Screen. Data for the mec2-1 strain (AID 157). The conditions noted are these: S. cerevisiae mec2-1 strain, at 50.0 µM, active compounds read high. The method, boiled down:
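Readout is yeast growth inhibition, normalised to vehicle-treated controls, in the mec2-1 strain exposed to compound.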

The nature of experiment [3]: NCI Yeast Anticancer Drug Screen. Data for the sgs1 mgt1 strain (AID 161).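 Further: 0% = growth of cultures given vehicle only.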 The settings on record: S. cerevisiae sgs1 mgt1 strain, at 50.0 µM, active compounds read high. In a few lines:
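Growth of a repair-deficient yeast mutant was monitored after compound treatment and expressed as inhibition relative to vehicle-treated cultures.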

Experiment [4] is described as follows: NCI Yeast Anticancer Drug Screen. Data for the cln2 rad14 strain (AID 165).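 Further: 0% = growth equal to vehicle treated cultures.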 The conditions noted are these: S. cerevisiae cln2 rad14 strain, at 50.0 µM, active compounds read high. The method, boiled down: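 Relative to vehicle controls, growth inhibition of compound-treated cln2 rad14 yeast was recorded.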
Experiment [5] in a line: NCI Yeast Anticancer Drug Screen. Data for the bub3 strain (AID 167). The conditions noted are these: S. cerevisiae bub3 mutant strain, at 50.0 µM, active compounds read high. The method, boiled down:
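Whole-cell yeast assay. The mutant strain was incubated with compounds, and growth inhibition was determined by comparison with vehicle-treated cells.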

A short description of experiment [6]: NCI Yeast Anticancer Drug Screen. Data for the mlh1 rad18 strain (AID 175). The conditions noted are these: S. cerevisiae mlh1 rad18 strain growth inhibition; at 50.0 µM; active compounds read high. In a few lines: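 Test agents were incubated with a yeast strain of defined genotype (DNA damage repair defect). Inhibition of growth was derived by comparison with vehicle-exposed cultures.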

This passage reports growth inhibition results from PubChem BioAssay (NCI).

About 79,000 compounds went through this panel and 15% of them were active in at least one assay; those are over-represented in the sample as a whole. Unmarked numbers belong to inactive results. Active and inactive are the calls of the source. No stated cut-off is given here; in the data, active means growth inhibition above about 70%; inactive means the rest.

`Cn1c(=O)cc(NC2OC(CO)C(O)C(O)C2O)[nH]c1=O` (stereo not given): the growth inhibition is 2.1% in experiment [1]; -3.3% in experiment [2]; 24.8% in experiment [3]; -5.3% in experiment [4]; 0.75% in experiment [5]; 11.5% in experiment [6].
As for `NC(=O)NC12CC3CC(CC(C3)C1)C2`, the growth inhibition in experiment [1] was 13.3%; in experiment [2], -5.8%; in experiment [3], 13.1%; in experiment [4], -0.75%; in experiment [5], 4.9%; in experiment [6] it was 2.75%.
Regarding `O=Cc1c[nH]c2ccccc2c1=O`, the growth inhibition in experiment [1] is 17.1%; in experiment [2], 0.9%; in experiment [3], 1.05%; in experiment [4], 3.55%; in experiment [5], 30.4%; in experiment [6], 10.9%.
Take `COC1(OC)C2(Cl)C(Cl)=C(Cl)C1(Cl)C1C=CC=CC12` (stereo not given): the growth inhibition in experiment [1] was -19.9%; in experiment [2], -14.2%; in experiment [3] it was -14.3%; in experiment [4], 5.55%; in experiment [5], -18.6%; in experiment [6], -35.3%.
Consider `CCOC(=O)CSc1nc(N)c2c(-c3ccccc3)c3c(nc2n1)CCCC3`, for which the growth inhibition in experiment [1] is -23.1%; in experiment [2] it was 11.1%; in experiment [3] it was 10.8%; in experiment [4], 33.1%; in experiment [5], 21.7%; in experiment [6], 17.7%.
As to `CC(C)/C(Cl)=N/OC(=O)Nc1ccc(Cl)c(Cl)c1`, the growth inhibition in experiment [1] was 85.5% (active); in experiment [2] it was 90.8% (active); in experiment [3], 92.3% (active); in experiment [4] it was 84.8% (active); in experiment [5], 88.9% (active); in experiment [6] it was 82.8% (active).
Regarding `CCN(CC)CCCNc1ccc2nnn3c4ccc(O)cc4c(=O)c1c23`, the growth inhibition is -15.6% in experiment [1]; -7.9% in experiment [2]; -7.35% in experiment [3]; 25.3% in experiment [4]; -6.5% in experiment [5]; 6.65% in experiment [6].
Take `CC(=O)NNC(=O)c1ccccc1CO`: the growth inhibition in experiment [1] was -18.8%; in experiment [2], -15%; in experiment [3] it was -4.55%; in experiment [4] it was 10.4%; in experiment [5] it was -2%; in experiment [6] it was 20.9%.
Regarding `COc1ccc(OC)c(C(O)P(=O)(c2ccccc2)c2ccccc2)c1` (stereo not given), the growth inhibition is 12.5% in experiment [1]; 1.65% in experiment [2]; 31.4% in experiment [3]; 12.2% in experiment [4]; 27.1% in experiment [5]; 27.2% in experiment [6].
Regarding `O=C(Nc1c(Cl)c(Cl)c2c(c1Cl)Cc1cc(Cl)ccc1-2)C(Cl)Cl`, the growth inhibition in experiment [1] is 36.9%; in experiment [2] it was 10.7%; in experiment [3], 1.5%; in experiment [4], 26.1%; in experiment [5], 3.85%; in experiment [6], 25.4%.
As for `COC(=O)c1cc(Cl)ccc1NC(=O)C1CCCCC1`, the growth inhibition was 4.75% in experiment [1]; 15.8% in experiment [2]; 23% in experiment [3]; 27.8% in experiment [4]; 15.2% in experiment [5]; 36% in experiment [6].
Regarding `Cc1ccc([N+](=O)[O-])c2c(NCCNC(=O)Cn3ccnc3[N+](=O)[O-])ccnc12`, the growth inhibition is 15.8% in experiment [1]; 4.3% in experiment [2]; 8.25% in experiment [3]; -0.7% in experiment [4]; 16.4% in experiment [5]; 12.3% in experiment [6].
For `O=C(Nc1ccc(Cl)cc1)C(=O)C1=C(O)c2ccccc2OC1`, the growth inhibition in experiment [1] is 16.9%; in experiment [2] it was -5.95%; in experiment [3], -12.3%; in experiment [4], 11.4%; in experiment [5], -4.95%; in experiment [6] it was 9.15%.
In the case of `O=c1[nH]c(=O)n(C2OC(COP(=O)(O)OP(=O)(O)O)C(O)C2O)cc1F` (stereo not given), the growth inhibition in experiment [1] is 1.4%; in experiment [2] it was -2.7%; in experiment [3], -11.4%; in experiment [4], -31.3%; in experiment [5], 0.75%; in experiment [6], -7%.
As to `CC(=O)OC1CCC2(C)C(CCC34OC23CCC2(C)C(C(C)CCCC(C)C)CCC24C)C1(C)C` (stereo not given), the growth inhibition in experiment [1] was 45.4%; in experiment [2] it was 16.4%; in experiment [3], 39.5%; in experiment [4] it was 1%; in experiment [5] it was -1%; in experiment [6], 28.4%.
For the compound `Cc1nc2ccc(C(F)(F)F)cc2nc1Nc1ccc(Cl)c(Cl)c1`, the growth inhibition was 20.2% in experiment [1]; 27.4% in experiment [2]; 47.6% in experiment [3]; 15.2% in experiment [4]; 6.95% in experiment [5]; 34% in experiment [6].
For the compound `CC(C)[Si](OC1=C(c2ccccc2)C(NC(=O)/C=C/c2ccc([N+](=O)[O-])cc2)CCC1)(C(C)C)C(C)C` (stereo not given), the growth inhibition in experiment [1] is 19.2%; in experiment [2], 4.15%; in experiment [3], -0.2%; in experiment [4], -6.7%; in experiment [5] it was -5.35%; in experiment [6] it was 29.9%.
As for `Cc1nc2c(=O)[nH]c(=O)[nH]c2[nH]c1=O`, the growth inhibition in experiment [1] was -20.4%; in experiment [2], -12.2%; in experiment [3], -24.6%; in experiment [4] it was -50.5%; in experiment [5], 2.55%; in experiment [6], -16.4%.
Consider `COC1=C(N)C(=O)c2nc(-c3nc(C(=O)O)c(C)c(Br)c3N)ccc2C1=O`, for which the growth inhibition is 89.3% (active) in experiment [1]; 92.2% (active) in experiment [2]; 84.9% (active) in experiment [3]; 89.2% (active) in experiment [4]; 80.5% (active) in experiment [5]; 92.7% (active) in experiment [6].
For `COc1ccc(Cl)cc1NC(=O)c1cccc([N+](=O)[O-])c1O`, the growth inhibition in experiment [1] was -14.9%; in experiment [2], 8.95%; in experiment [3], 1.75%; in experiment [4], -8.55%; in experiment [5], 8.65%; in experiment [6], -78.4%.
